These results are taken from PubChem BioAssay (EPA / NIEHS).

Inconclusive results are not listed. Activity calls are given as the source filed them. How the source made its calls: active means hit-call score of the fitted dose curve at least 0.9, where 1 is the maximum; inconclusive means response in the unintended direction; inactive means score below 0.9.

Sequence of Nucleoli Translocation, AR (gene 367) (P10275 whole entry, looked up): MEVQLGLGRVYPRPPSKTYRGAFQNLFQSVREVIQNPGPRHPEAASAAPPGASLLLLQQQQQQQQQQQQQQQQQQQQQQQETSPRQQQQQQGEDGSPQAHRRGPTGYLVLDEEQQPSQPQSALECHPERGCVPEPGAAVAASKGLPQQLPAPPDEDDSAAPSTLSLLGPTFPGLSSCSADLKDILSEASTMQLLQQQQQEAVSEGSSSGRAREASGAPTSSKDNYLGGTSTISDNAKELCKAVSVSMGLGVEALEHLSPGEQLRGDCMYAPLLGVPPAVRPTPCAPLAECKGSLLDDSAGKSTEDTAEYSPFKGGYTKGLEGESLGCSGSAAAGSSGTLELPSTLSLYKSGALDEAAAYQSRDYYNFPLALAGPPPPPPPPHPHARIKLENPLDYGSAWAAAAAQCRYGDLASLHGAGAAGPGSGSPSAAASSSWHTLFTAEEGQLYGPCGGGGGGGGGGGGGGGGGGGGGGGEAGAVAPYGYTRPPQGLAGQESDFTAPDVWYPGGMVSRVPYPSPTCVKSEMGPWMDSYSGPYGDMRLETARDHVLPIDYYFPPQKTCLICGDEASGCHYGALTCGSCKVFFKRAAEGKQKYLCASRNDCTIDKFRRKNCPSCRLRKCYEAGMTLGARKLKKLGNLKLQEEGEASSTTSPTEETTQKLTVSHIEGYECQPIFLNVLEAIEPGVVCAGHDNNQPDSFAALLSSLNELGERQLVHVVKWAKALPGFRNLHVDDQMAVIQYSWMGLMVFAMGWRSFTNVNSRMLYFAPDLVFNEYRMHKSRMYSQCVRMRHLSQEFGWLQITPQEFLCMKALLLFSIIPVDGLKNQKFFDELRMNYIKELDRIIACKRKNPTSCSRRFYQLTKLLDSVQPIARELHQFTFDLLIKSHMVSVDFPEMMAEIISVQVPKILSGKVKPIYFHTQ
Sequence of Ratio of Nucleoli Translocation and Cytoplasm, AR (gene 367) (P10275 whole entry, looked up): as above

In one assay the target is Nucleoli Translocation, AR (gene 367) (UniProt P10275). Nature of the assay: UPITT_HCI_U2OS_AR_TIF2_Nucleoli_Agonist: University of Pittsburgh U2OS Androgen Receptor-Transcriptional Intermediary Factor 2 (AR-TIF2) Agonism High Content Imaging Assay for Nucleoli Translocation (AID 2283998). The procedure, abridged:
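Readout is red (AR-RFP) fluorescence localized to nucleoli, measured by high-content imaging and analysed for increase relative to DMSO. Compound series spanned 0.195 to 50 uM final in 0.5% DMSO.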
Regarding `O=C(NC(=O)c1c(F)cccc1F)Nc1cc(Cl)c(OC(F)(F)C(F)F)c(Cl)c1`, the outcome was inactive.

Turning to `C=CC(=O)NCNC(=O)C=C`, the result was inactive.

As for `c1cc2ccc3cccc4ccc(c1)c2c34`, the compound was called inactive.

Consider `CCOC(=O)C(O)(c1ccc(Cl)cc1)c1ccc(Cl)cc1`, for which the AC50 is 50 µM (active).

As for `CCC(=O)O[C@H]1CC[C@H]2[C@@H]3CCC4=CC(=O)CC[C@]4(C)[C@H]3CC[C@]12C`, the AC50 was 0.00109 µM (active).

In the case of `NS(=O)(=O)C(F)(F)C(F)(F)C(F)(F)C(F)(F)C(F)(F)C(F)(F)C(F)(F)C(F)(F)F`, the AC50 was 30.9 µM (active).

As to `c1ccc(-c2ccccc2)cc1`, the compound was classed as inactive.

For `O=C(N[C@H]1CN2CCC1CC2)c1cc2ccoc2cn1`, the call was inactive.

Regarding `Cc1ccccc1CO[C@@H]1C[C@@]2(C(C)C)CC[C@]1(C)O2`, the outcome was inactive.

Take `CC1=C2C[C@H]3[C@@H](CC=C4C[C@@H](O)CC[C@@]43C)[C@@H]2CC[C@]12O[C@@H]1C[C@H](C)CN[C@H]1[C@H]2C`: the outcome was inactive.

The next assay concerns the target Ratio of Nucleoli Translocation and Cytoplasm, AR (gene 367) (UniProt P10275). Kind of assay: UPITT_HCI_U2OS_AR_TIF2_Nucleoli_Cytoplasm_Ratio_Antagonist: University of Pittsburgh U2OS Androgen Receptor-Transcriptional Intermediary Factor 2 (AR-TIF2) Antagonism High Content Imaging Assay for Ratio of Nucleoli Translocation and Cytoplasm (AID 2283999).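 Further: antagonists lower the DHT-driven ratio of nucleolar to cytoplasmic red signal.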 Put shortly:
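U2OS cells expressing RFP-tagged human AR and GFP-tagged TIF2; compounds tested at 20 uM final (0.2% DMSO) in primary screen, 0.195–50 uM (0.5% DMSO) for concentration response. Readout: nucleolar-to-cytoplasmic red fluorescence ratio by high-content imaging, fitted relative to DHT.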
With `O=C(NC(=O)c1c(F)cccc1F)Nc1cc(Cl)c(OC(F)(F)C(F)F)c(Cl)c1`, the outcome was inactive.

`C=CC(=O)NCNC(=O)C=C`: the result was inactive.

Turning to `c1cc2ccc3cccc4ccc(c1)c2c34`, the outcome was inactive.

`CCOC(=O)C(O)(c1ccc(Cl)cc1)c1ccc(Cl)cc1`: the result was inactive.

As for `NS(=O)(=O)C(F)(F)C(F)(F)C(F)(F)C(F)(F)C(F)(F)C(F)(F)C(F)(F)C(F)(F)F`, the result was inactive.

Regarding `CCCCCCCCOC(=O)c1ccccc1C(=O)OCCCCCCCC`, the result was inactive.

On to `Cc1ccccc1CO[C@@H]1C[C@@]2(C(C)C)CC[C@]1(C)O2`, for which the outcome was inactive.

As for `CC1=C2C[C@H]3[C@@H](CC=C4C[C@@H](O)CC[C@@]43C)[C@@H]2CC[C@]12O[C@@H]1C[C@H](C)CN[C@H]1[C@H]2C`, the outcome was inactive.

Another assay has the same target. Kind of assay: UPITT_HCI_U2OS_AR_TIF2_Nucleoli_Cytoplasm_Ratio_Agonist: University of Pittsburgh U2OS Androgen Receptor-Transcriptional Intermediary Factor 2 (AR-TIF2) Agonism High Content Imaging Assay for Ratio of Nucleoli Translocation and Cytoplasm (AID 2284000).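 Further: hits raise the red nucleolar to cytoplasm ratio above vehicle.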 Put shortly:
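U2OS cells expressing RFP-tagged human AR and GFP-tagged TIF2; high-content imaging ratio of nucleolar to cytoplasmic red fluorescence, fitted as gain of signal vs DMSO. Single point at 20 uM final (0.2% DMSO); concentration-response 0.195-50 uM final (0.5% DMSO).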
Turning to `O=C(NC(=O)c1c(F)cccc1F)Nc1cc(Cl)c(OC(F)(F)C(F)F)c(Cl)c1`, the outcome was inactive.

For the compound `C=CC(=O)NCNC(=O)C=C`, the result was inactive.

With `c1cc2ccc3cccc4ccc(c1)c2c34`, the outcome was inactive.

With `CCOC(=O)C(O)(c1ccc(Cl)cc1)c1ccc(Cl)cc1`, the half-maximal activity concentration (AC50) was 70.3 µM (active).

In the case of `CCC(=O)O[C@H]1CC[C@H]2[C@@H]3CCC4=CC(=O)CC[C@]4(C)[C@H]3CC[C@]12C`, the AC50 was 0.000508 µM (active).

As to `NS(=O)(=O)C(F)(F)C(F)(F)C(F)(F)C(F)(F)C(F)(F)C(F)(F)C(F)(F)C(F)(F)F`, the AC50 was 32 µM (active).

On to `O=C(N[C@H]1CN2CCC1CC2)c1cc2ccoc2cn1`, for which the result was inactive.

Take `Cc1ccccc1CO[C@@H]1C[C@@]2(C(C)C)CC[C@]1(C)O2`: the result was inactive.

For the compound `CC1=C2C[C@H]3[C@@H](CC=C4C[C@@H](O)CC[C@@]43C)[C@@H]2CC[C@]12O[C@@H]1C[C@H](C)CN[C@H]1[C@H]2C`, the result was inactive.

The term AC50 denotes the midpoint of the concentration-response curve, whichever way the signal moves.
